PubChem BioAssay (Tox21)
Values joined by “and” are separate entries in the source; they are usually repeats but may differ in a detail not shown here. Equal entries are not always repeated. Inconclusive results are not listed. Entries that show only a call come without a potency. Active and inactive are the calls of the source. The call rests on the fitted dose curve.

Assay: p53 small molecule agonists, cell-based qHTS assay with human liver microsomes: qHTS cell viability counter screen (AID 1963579); further: nearly all actives have a fitted effect of over 45% in size
Settings: p53RE-bla HCT-116 viability, ATP luminescence, 16 h, HLM; series mostly up to 66 µM
From the text: National Center for Advancing Translational Sciences [NCATS]
Division of Preclinical Innovation [DPI]
U.S. Environmental Protection Agency [EPA]
National Institutes of Environmental Health Sciences [NIEHS]
National Toxicology Program [NTP]
U.S. Food and Drug Administration [FDA]
p53, a tumor suppressor protein, is activated following cellular insult, including DNA damage and other cellular stresses. The activation of p53 regulates cell fate by inducing DNA repair, cell cycle arrest, apoptosis, or cellular senescence. The activation of p53, therefore, is a good indicator of DNA damage and other cellular stresses. […] The activation of the reporter gene under culture conditions can be detected by fluorescence intensity. This cell line was used to screen the Tox21 10K compound library in the condition of presence of human liver microsomes and to identify agonists that activate the p53 signaling pathway after in vitro metabolic activation (Ooka et al., Archive of Toxicology 96:1975-1987, 2022).
Tox21 Assay Protocol Summary:
The p53RE-bla cells were dispensed at 4,000cells/3ul/well in 1536-well black-clear bottom plates. After the assay plates were incubated at 37 C, 5% CO2 incubator for 5 hours, 23 nL of compounds dissolved in DMSO, positive controls or DMSO only was transferred to the assay plate. Following compound addition, 3 uL of human liver microsomes (XenoTech, Kansas City, KS) at final concentration of 0.5 mg/mL and 1uL of B-Nicotinamide adenine dinucleotide 2'-phosphate (NADPH) at final concentration of 0.5 mg/mL were transferred to the assay plate. The plates were incubated at 37 C for 16 hours. 1 uL of LiveBLAzer detection mixture was added to each well and the plates were incubated at room temperature in the dark for 2 h. Fluorescence intensity at 460 and 530 nm emission and 405 nm excitation were measured by an Envision plate reader. For cell viability readout that measures cytotoxicity, 4 ul/well of CellTiter-Glo reagent was added into the assay plates using a Flying Reagent Dispenser. After 30 min incubation at room temperature, the luminescence intensity in the plates was measured using a ViewLux plate reader.
Potency means the concentration at half of the fitted maximal effect.

Row | Compound | Potency
1 | O=C1CCC(=O)O1 | inactive
2 | C=CC(=O)OCCCCCC | inactive
3 | c1ccc2c(c1)ccc1ncccc12 | inactive
4 | Cc1nc(-c2ccc3c(c2)CCN(CCC2CCC(NC(=O)/C=C/c4ccc(F)cc4)CC2)CC3)no1 (stereo not given) | inactive
5 | CC(C)(C)c1n[nH]c(=O)n(N)c1=O | inactive
6 | O=C(c1ccccc1O)c1ccccc1O | inactive
7 | CC(C)(CCl)c1ccccc1 | inactive
8 | COS(=O)(=O)O | inactive
9 | C1COCCO1 | inactive
10 | CC(=O)N1C[C@H](O)C[C@H]1C(=O)O | inactive
11 | Clc1ccc2c(c1)C(N1CCNCC1)=Nc1ccccc1O2 | inactive
12 | CC(C[N+](C)(C)C)OC(N)=O (stereo not given) | inactive
13 | C=CC(=O)O[C@H]1C[C@@H]2CC[C@@]1(C)C2(C)C | inactive
14 | c1ccc2c(c1)CCC2 | inactive
15 | CC(CC=O)CC(C)(C)C (stereo not given) | inactive
16 | CC(C)(CC(=O)O)C(=O)O | inactive
17 | O=C(O)C(=O)Nc1cccc(-c2nn[nH]n2)c1 | inactive
18 | Nc1c(S(=O)(=O)O)cc(Br)c2c1C(=O)c1ccccc1C2=O | inactive
19 | C=CCS(=O)(=O)O | inactive
20 | CCCO | inactive

Row | Compound | Potency
21 | COC(=O)c1c(Cl)c(Cl)c(C(=O)OC)c(Cl)c1Cl | inactive
22 | CC/C=C/CCO | inactive
23 | OCc1ccccc1 | inactive
24 | Oc1ccccc1O | inactive
25 | O=C1CCCCCCCCCCCCCCCO1 | inactive
26 | O=[N+]([O-])c1cncn1CCN1CCOCC1 | inactive
27 | COc1cc(CCC(C)=O)ccc1O | inactive
28 | COc1c2ccoc2cc2oc(=O)ccc12 | inactive
29 | S=C(NC1CCCCC1)NC1CCCCC1 | inactive
30 | CC(=O)/C=C/C1C(C)=CCC(C)C1(C)C (stereo not given) | inactive
31 | CC(C)COC(=O)c1ccccc1O | inactive
32 | CN=C(NC#N)NCCSCc1nc[nH]c1C | inactive
33 | CCC(C)(C)CC | inactive
34 | CCCCC(CC)COP(=O)(O)OCC(CC)CCCC (stereo not given) | 36.4 µM (active) and 20.4 µM (active)
35 | COc1cccc2c1C(=O)c1c(O)c3c(c(O)c1C2=O)C[C@@](O)(C(=O)CO)C[C@@H]3O[C@H]1C[C@H](N)[C@H](O)[C@H](C)O1 | inactive
36 | CC(C)(C)C(=O)OCOP(=O)(COCCn1cnc2c(N)ncnc21)OCOC(=O)C(C)(C)C | inactive
37 | CC(C)(O)C(=O)c1ccc(OCCO)cc1 | inactive
38 | O=C1OC2(c3ccc(O)cc3Oc3cc(O)ccc32)c2ccccc21 | inactive
39 | O=C[C@H](O)[C@H](O)[C@H](O)CO | inactive
40 | Oc1ccc2c(c1)OC[C@@H](N1CCC(O)(c3ccc(F)cc3)CC1)[C@H]2O | inactive
